Tau fil binding: binds recombinant human tau filaments; P10636; recombinant tau filaments, thioflavin S fluorescence, 15 h; filaments grown with octadecylsulfate alongside compound; Potency, µM (highest dose often 57.1 µM); 71,000 compounds, 2% hits; AID 596;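 note: actives lower thioflavin S fluorescence by blocking filaments or displacing dye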
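Thioflavine S fluorescence (ex 450, em 510 nm) reports filaments formed from 1 uM human tau plus 30 uM ODS over 15 h at 37 C (10 mM HEPES pH 7.4, 100 mM NaCl, 5 mM DTT); compounds displacing dye or blocking filaments lower signal.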
TsaE inh: displaces an ADP probe from E. coli YjeE (TsaE); AID 605; 71,000 compounds, 0.05% hits; P0AF67; purified YjeE enzyme, qHTS inhibition assay; Potency, µM
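Purified YjeE (10 uM) with BODIPY Texas Red-labeled ADP probe (2 uM); compounds pin-transferred, 15 min at room temperature. Binding inhibition read as decreased fluorescence polarization; ADP titration as control.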
ALOX15 inhib: 15-hLO (ALOX15) enzyme inhibition. P16050. purified 15hLO-1, xylenol orange hydroperoxide absorbance. 74,000 compounds, 1.4% hits. Potency, µM (series often up to 57.1 µM), actives largely listed as inhibitors. AID 887; note: nearly all actives have a fitted effect of over 55% in size
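Purified human 15hLO-1 (40 nM final) in 25 mM Hepes pH 7.5, 0.01% Triton X-100 was preincubated with compound 15 min at room temperature, then reacted 6 min with 50 uM arachidonic acid; hydroperoxide detected by Fe-XO, 573/405 nm absorbance ratio.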
Pol III holo inh: blocks replication by bacterial DNA polymerase III holoenzyme; reconstituted DNA polymerase III holoenzyme replication, biochemical; Potency, µM (doses to about 57.1 µM); 71,000 compounds, 0.25% hits
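Reconstituted *E. coli* holoenzyme (0.35 nM Pol III, 1 nM beta, 154 nM SSB, 2 nM primase) was preincubated with compound for 15 min at RT. Synthesis on 1.4 nM ssM13Gori ran 35 min, then was stopped with PicoGreen/EDTA and read as dsDNA fluorescence.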
BRCT inh red: inhibitors of human BRCA1 BRCT-phosphoprotein interaction (red fluorophore) | P38398 | BRCT-phosphopeptide binding, red fluorescence polarization | Potency, µM (highest dose often 76.9 µM), most hits filed as inhibitors | 75,000 compounds, 0.03% hits
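Rhodamine-labelled pBACH1 10-mer (100 nM) bound to BRCT domain (100 nM) at pH 7.3; compounds incubated 12 min room temperature, polarization read. Free peptide defines full inhibition; unlabelled decapeptide titrated as control.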
BRCT inh green: blocks human BRCA1 BRCT binding to phosphopeptide, green readout | Potency, µM (series often up to 76.9 µM), usual class: inhibitors | P38398 | 75,000 compounds, 0.05% hits | BRCA1 BRCT-phosphopeptide binding, green fluorescence polarization
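Compounds were incubated for 12 min at room temperature with a complex of 100 nM fluorescein-tagged pBACH1 decapeptide and 250 nM His-tagged BRCT protein. Buffer was phosphate pH 7.3 with EDTA, DTT and Tween 20. Disruption of binding lowers the polarization signal.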
Large screens that a line does not name were inactive; ! = repeats disagree. Shown are actives, neighbours in structure and some others; about 3.3% of the full set was active somewhere. Calls come from the whole dose curve; as a rule, active = well fitted curve in the direction sought with a large enough effect; inconclusive = small, poorly fitted or top-dose-only effect, or another doubt; inactive = no such curve, though single readings can be large; an effect the other way counts as inactive or inconclusive.

COc1cc(N=Nc2cccc(S(N)(=O)=O)c2)c2ccccc2c1N	Tau fil binding 1.6µM
Cc1ccc(-c2cc(C(F)(F)F)n3ncc(C(=O)N4CCN(C)CC4)c3n2)cc1	Tau fil binding 4µM
O=C1C=C(N2CCN(c3ccccn3)CC2)C(=O)c2c(O)ccc(O)c21	Tau fil binding 1.6µM
COC(=O)c1ccc(CSc2nc(C(F)(F)F)c3c(c2C#N)CCC3)o1	Tau fil binding inconclusive, ALOX15 inhib 20µM
c1cncc(-c2csc(NCc3ccco3)n2)c1	none (no result: Tau fil binding, TsaE inh, Pol III holo inh)
COc1ccc(-c2nnc3sc(-c4ccco4)nn23)cc1OC	ALOX15 inhib 13µM
O=c1c2c3nc4ccccc4nc3n(Cc3ccccc3)c2ncn1Cc1ccco1	Tau fil binding 10µM, ALOX15 inhib inconclusive
CCN(CC)CCn1c(-c2ccccc2)nc2c(NCCOC)nc(C)nc21	none
O=C(CSc1nnc(C2CC2)n1Cc1ccccc1)c1cc2ccccc2o1	Tau fil binding 10µM
Cc1ccc(S(=O)(=O)OC2CCN(C)CC2)cc1	none
O=c1c2c([nH]c3ccccc13)CCCCCC2	none
COc1cc2c3cc1Oc1c(OC)c(OC)cc4c1[C@@H](Cc1ccc(O)c(c1)Oc1ccc(cc1)C[C@@H]3N(C)CC2)CN(C)C4	none
Cc1c(C(=O)O)c2cc(O)ccc2n1-c1ccccc1	none
COc1ccc(-c2csc(NCc3ccco3)n2)cc1C	Tau fil binding 13µM
Cc1ccc2[nH]c3c(=O)n(CCCN4CCOCC4)cnc3c2c1	none
COC(=O)CSCc1nc2ccccc2[nH]c1=O	ALOX15 inhib 13µM
CC1=C(/C=C/C(C)=C/C=C/C(C)=C/C(=O)O)C(C)(C)CCC1	none (no result: Tau fil binding, TsaE inh, Pol III holo inh)
O=C(NCCO)c1ccc(Cc2nc3ccccc3[nH]2)cc1	none (no result: Tau fil binding, TsaE inh, Pol III holo inh)
O=C1c2ccccc2C(Nc2ccc3c(c2)OCCO3)N1Cc1ccccc1 (stereo unspecified)	Tau fil binding 20µM
C=C(C)CC1Nc2ccccc2NC1CC(=C)C (stereo unspecified)	ALOX15 inhib 20µM
CN(C)c1ccc2c(c1)OC(N)=C(C#N)C2c1cccc(F)c1 (stereo unspecified)	ALOX15 inhib 13µM
CC(C)[C@@H](CC(=O)N[C@@H]1CCNC[C@H]1C(=O)N[C@H](CC(=O)N[C@@H](CCC(=O)O)CC(=O)O)Cc1c[nH]c2ccccc12)NC(=O)C[C@H](CO)NC(=O)[C@@H]1CCCC[C@H]1N	none (no result: ALOX15 inhib, BRCT inh red, BRCT inh green)
COCCNc1ncnc2ccc(-c3ccoc3)cc12	none
CCC1=C2CC[C@H]3C(=O)N(CC)C(=O)[C@H]3[C@H]2[C@@]2(C)C(=NCCc3c[nH]c4ccccc34)OC(=O)N2C1=O	none (no result: Tau fil binding, TsaE inh, ALOX15 inhib, Pol III holo inh)
CO[C@@H]1/C=C\CC(=O)N[C@@H](C)C(=O)OC[C@H](NS(=O)(=O)c2ccc(C)cc2)[C@H](C)/C=C\CC(=O)OC[C@H]1C	none (no result: Tau fil binding, TsaE inh, Pol III holo inh)
N=C(N)SCCCN	none
Cc1occc1C(=O)Nc1ccccc1C(=O)O	none
O=C1C2C3CCCC3=C3CCCC3C2C(=O)N1c1cccc(Cl)c1 (stereo unspecified)	ALOX15 inhib 10µM
COc1ncc2nc(-c3cn(C)c4ccccc34)c(=O)n(C)c2n1	none
CCCn1c(-c2ccc(F)cc2)nc2c(NCCCN(C)C)nc(C)nc21	none
CCOC(=O)C(C(C)=O)c1c(Br)c(O)c(O)c2c(C(=O)c3ccc(C)cc3)coc12 (stereo unspecified)	Tau fil binding 10µM, ALOX15 inhib 2µM
CCOc1ccc(N2C(=O)CC(N3CCN(c4ccccc4F)CC3)C2=O)cc1 (stereo unspecified)	ALOX15 inhib inconclusive
CN(C)C=NC(=O)/C(C#N)=C1\CCc2ccccc2N1	ALOX15 inhib 7.9µM
COc1cc(C)cc2c(-c3c(O)cc(O)c4c3C[C@H](C)N[C@@H]4C)cc(-c3cc(-c4c(O)cc(O)c5c4C[C@H](C)N[C@@H]5C)c4cc(C)cc(OC)c4c3O)c(O)c12	Tau fil binding 4µM
CN1CCN(c2ncncc2-c2ccoc2)CC1	ALOX15 inhib 32µM
CCOC(=O)Cn1c(CN2CC(C)OC(C)C2)nc2c1c(=O)n(C)c(=O)n2C (stereo unspecified)	ALOX15 inhib 7.9µM

High-throughput results from PubChem.
